Molecules are shown by their SMILES. Compounds without any hit were thinned out: in the full panel of roughly 83,000, 20% have a hit.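 48-hour exposure, single concentration, 96-well plates; percent growth endpoint where 0 means no net growth. Active: below 10.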 Active and inactive are the calls of the source.

The first assay deals with SF-268 CNS. Nature of the assay: NCI-60 one-dose screen, 48 h (100 = growth as untreated, 0 = no growth, -100 = all killed). The conditions noted are these: 10 µM unless noted.
For the compound `Cc1nc2cncc(C#Cc3cncc(C(=O)Nc4ccc(CN5CCN(C)CC5)c(C(F)(F)F)c4)c3)c2nc1C`, the growth was 16.1% (inactive).
Regarding `CCN(CC)CCC(CNc1c2ccc(Cl)cc2nc2ccc(OC)cc12)c1ccccc1` (stereo not drawn), the growth is 8.46% (active).
As to `Cc1csc(NC(c2ccc(Br)cc2)c2c(C)nc3ccccn23)n1` (stereo not drawn), the growth was 92.2% (inactive).
In the case of `O=C(NCCCNc1nccc(-n2ccc3cccnc32)n1)c1c(F)cccc1F`, the growth is 96.3% (inactive).
Consider `COc1ccc(/C=C\c2cc(OC)c(OC)c(OC)c2)cc1OC(=O)c1cccc(Cn2cc(CCOC(=O)c3cccc(Cn4nnc5c4C(=O)c4ccccc4C5=O)c3)nn2)c1`, for which the growth was 27.7% (inactive).
Consider `O=C(Nc1ccc(NCCN2CCOCC2)nc1)c1ccc([N+](=O)[O-])cc1`, for which the growth is 103% (inactive).
Consider `CCOC(=O)C1C(=O)C=C(c2ccc(OC)cc2)CC1c1sc(N(C)Cc2ccccc2)nc1Cl` (stereo not drawn), for which the growth was 74.4% (inactive).
Same read-out and setting: with `NC(=S)N/N=C(/CCN1CCCC1)CC(C1=C(O)C2=CCCCC2OC1=O)c1ccccc1` (stereo not drawn) the figure was 89.6% (inactive).
Turning to `O=C(NNC(=O)N1c2ccccc2C=Cc2ccccc21)c1ccccc1`, the growth was 98.4% (inactive).
Regarding `Cc1ccc(S(=O)(=O)n2cc(C(=O)C(=O)Nc3ccncc3)c3ccccc32)cc1`, the growth is 44.6% (inactive).
Take `COc1ccc(C2=C(c3cc(OC)c(OC)c(OC)c3)C(=O)CC2)cc1`: the growth is 33% (inactive).
For `Cn1ccc(Nc2nccc(Oc3ccc(C(=O)Nc4cccc(F)c4)c(Cl)c3)n2)c1`, the growth is 79.4% (inactive).
On to `CCOc1cc2c(Cl)ncnc2c(OCC)c1OCC`, for which the growth is 33.9% (inactive).
`NC(N)=Nc1nc2ccccc2o1`: the growth is 88.4% (inactive).
As to `CC(C)CC1NC(C)(C)CO1` (stereo not drawn), the growth was 102% (inactive).
Same read-out and setting: with `COc1cc(/C=N\NC(=O)CN2CCN(c3cc4c(cc3F)c(=O)c(C(=O)N/N=C/c3cc(OC)c(OC)c(OC)c3)cn4C3CC3)CC2)cc(OC)c1OC` the figure was -6.34% (active); with `COc1ccc(-c2nc3sc(-c4cc(OC)c(OC)c(OC)c4)nn3c2/C=C2/C(=O)Nc3ccc(F)cc32)cc1`, -7.6% (active).
In the case of `Nc1cccc(-c2nc3sccn3c2-c2ccnc(NCCNS(=O)(=O)c3ccc(C(F)(F)F)cc3)n2)c1`, the growth is 35.5% (inactive).
Turning to `COc1ccc(-c2ccc(-c3ccc(C(=N)N)s3)s2)cc1Cl`, the growth was 76.8% (inactive).
`NC(=O)c1c(NC(=S)Nc2ccc(OC(F)(F)F)cc2)sc2c1CCC1(C2)OCCO1`: the growth was 103% (inactive).
Turning to `COc1ccc2[nH]c(C(=O)OCc3ccc4c(Cl)cc(Cl)c(O)c4n3)cc2c1`, the growth was -72.9% (active).
Still for that read-out and setting: with `CCO/C=N/C1=C(C#N)C(c2ccc(Cl)cc2)c2c(c3ccccc3n(C)c2=O)O1` (stereo not drawn) the figure was 80% (inactive).
For `COc1ccc(S(=O)(=O)Nc2cc(/C=C\c3cc(OC)c(OC)c(OC)c3)cc(OC)c2OC)cc1`, the growth is 14% (inactive).
On to `CCCCNC(=O)Oc1ccc(/C(=C(\C)c2ccccc2)c2ccc(OCCN(CC)CC)cc2)cc1`, for which the growth was 68.5% (inactive).
With `COc1ccc(S(=O)(=O)n2cc(C(=O)C(=O)Nc3ccncc3)c3ccccc32)cc1F`, the growth was 81.7% (inactive).
Still for that read-out and setting: for `CC(C)(C)n1cc(-c2ccnc(NCCCNS(=O)(=O)c3ccc(Br)cc3)c2)c(-c2cccc(O)c2)n1` the value was 31.1% (inactive); for `O=Nc1c(-c2cccc([N+](=O)[O-])c2)nc2ncccn12`, 92.2% (inactive); for `O=C1/C(=C/c2ccc([N+](=O)[O-])cc2)CN(C(=O)CCN2CCC(=NO)CC2)C/C1=C\c1ccc([N+](=O)[O-])cc1`, -22.4% (active).
For `CCOC(=O)C1=C(C)NC(C)=C(C(=O)OCC)C1(C)C`, the growth was 110% (inactive).
Turning to `CCCCN(CCCC)C(=N)c1ccnc2ccccc12`, the growth is 103% (inactive).
Consider `C1=Cc2ccccc2N(c2nnc(-c3ccccc3)o2)c2ccccc21`, for which the growth was 91.7% (inactive).
As to `CCCCCCCCCCCCCCCCCCNC(=O)[C@H]1CSC(c2ccc(OC)cc2O)N1` (stereo partly drawn), the growth was 50.6% (inactive).
As for `COc1ccc(C(=O)c2cc(OC)c3c(c2)OCO3)cc1O`, the growth was 27.6% (inactive).
The same measure, in the same setting: for `COc1ccc(-c2cc(-c3ccccc3)nc(SCCCC(=O)NO)n2)cc1OC` the value was -19.2% (active); for `CCOC(=O)C1CCNC(=O)C1=O` (stereo not drawn), 108% (inactive).
On to `COc1ccc(Nc2[nH]n3c(=O)cc(-c4ccccc4)nc3c2C(=O)Nc2ccc(C)cc2)c(OC)c1`, for which the growth is 96.2% (inactive).
With `COc1ccc(-c2cn(-c3cccc(C(=O)/C=C/c4cc(OC)c(OC)c(OC)c4)c3)c(=O)[nH]2)cc1OC`, the growth was 65.8% (inactive).
On the same count and under the same terms, with `Cc1ccc(S(=O)(=O)NC(=O)n2cc(-c3ccncc3)c(-c3ccc(Cl)c(O)c3)n2)cc1` the figure was 117% (inactive); with `COC(=O)C1CCCN1C(=O)[C@@H]1CCCN1C(=O)[C@H](Cc1c[nH]c2ccccc12)NC(=S)Nc1cc(C(F)(F)F)cc(C(F)(F)F)c1` (stereo partly drawn), 51.5% (inactive).

The next assay relates to SF-295 CNS. Described as above. The settings on record: 10 µM unless noted.
Consider `Cc1nc2cncc(C#Cc3cncc(C(=O)Nc4ccc(CN5CCN(C)CC5)c(C(F)(F)F)c4)c3)c2nc1C`, for which the growth is 20.5% (inactive).
Regarding `CCN(CC)CCC(CNc1c2ccc(Cl)cc2nc2ccc(OC)cc12)c1ccccc1` (stereo not drawn), the growth is -33.2% (active).
For `Cc1csc(NC(c2ccc(Br)cc2)c2c(C)nc3ccccn23)n1` (stereo not drawn), the growth is 74.7% (inactive).
Turning to `O=C(NCCCNc1nccc(-n2ccc3cccnc32)n1)c1c(F)cccc1F`, the growth was 98.4% (inactive).
Same read-out and setting: for `COc1ccc(/C=C\c2cc(OC)c(OC)c(OC)c2)cc1OC(=O)c1cccc(Cn2cc(CCOC(=O)c3cccc(Cn4nnc5c4C(=O)c4ccccc4C5=O)c3)nn2)c1` the value was 11% (inactive).
With `O=C(Nc1ccc(NCCN2CCOCC2)nc1)c1ccc([N+](=O)[O-])cc1`, the growth is 91.3% (inactive).
With `CCOC(=O)C1C(=O)C=C(c2ccc(OC)cc2)CC1c1sc(N(C)Cc2ccccc2)nc1Cl` (stereo not drawn), the growth is 83.6% (inactive).
`NC(=S)N/N=C(/CCN1CCCC1)CC(C1=C(O)C2=CCCCC2OC1=O)c1ccccc1` (stereo not drawn): the growth was 98.5% (inactive).
`O=C(NNC(=O)N1c2ccccc2C=Cc2ccccc21)c1ccccc1`: the growth was 95.7% (inactive).
As for `Cc1ccc(S(=O)(=O)n2cc(C(=O)C(=O)Nc3ccncc3)c3ccccc32)cc1`, the growth is 16.4% (inactive).
Still for that read-out and setting: with `COc1ccc(C2=C(c3cc(OC)c(OC)c(OC)c3)C(=O)CC2)cc1` the figure was 9.47% (active); with `Cn1ccc(Nc2nccc(Oc3ccc(C(=O)Nc4cccc(F)c4)c(Cl)c3)n2)c1`, 61.8% (inactive); with `CCOc1cc2c(Cl)ncnc2c(OCC)c1OCC`, 96.1% (inactive).
As for `NC(N)=Nc1nc2ccccc2o1`, the growth was 112% (inactive).
On the same count and under the same terms, for `CC(C)CC1NC(C)(C)CO1` (stereo not drawn) the value was 131% (inactive).
Take `COc1cc(/C=N\NC(=O)CN2CCN(c3cc4c(cc3F)c(=O)c(C(=O)N/N=C/c3cc(OC)c(OC)c(OC)c3)cn4C3CC3)CC2)cc(OC)c1OC`: the growth was 17.4% (inactive).
Turning to `COc1ccc(-c2nc3sc(-c4cc(OC)c(OC)c(OC)c4)nn3c2/C=C2/C(=O)Nc3ccc(F)cc32)cc1`, the growth was -17.2% (active).
`Nc1cccc(-c2nc3sccn3c2-c2ccnc(NCCNS(=O)(=O)c3ccc(C(F)(F)F)cc3)n2)c1`: the growth is 46.6% (inactive).
Consider `COc1ccc(-c2ccc(-c3ccc(C(=N)N)s3)s2)cc1Cl`, for which the growth is 10.8% (inactive).
For the compound `NC(=O)c1c(NC(=S)Nc2ccc(OC(F)(F)F)cc2)sc2c1CCC1(C2)OCCO1`, the growth was 93.4% (inactive).
For the compound `COc1ccc2[nH]c(C(=O)OCc3ccc4c(Cl)cc(Cl)c(O)c4n3)cc2c1`, the growth is 67.8% (inactive).
Consider `CCO/C=N/C1=C(C#N)C(c2ccc(Cl)cc2)c2c(c3ccccc3n(C)c2=O)O1` (stereo not drawn), for which the growth was 57.3% (inactive).
Regarding `COc1ccc(S(=O)(=O)Nc2cc(/C=C\c3cc(OC)c(OC)c(OC)c3)cc(OC)c2OC)cc1`, the growth is 19.4% (inactive).
For `CCCCNC(=O)Oc1ccc(/C(=C(\C)c2ccccc2)c2ccc(OCCN(CC)CC)cc2)cc1`, the growth was 91.1% (inactive).
Same read-out and setting: with `COc1ccc(S(=O)(=O)n2cc(C(=O)C(=O)Nc3ccncc3)c3ccccc32)cc1F` the figure was 43.2% (inactive); with `CC(C)(C)n1cc(-c2ccnc(NCCCNS(=O)(=O)c3ccc(Br)cc3)c2)c(-c2cccc(O)c2)n1`, 12% (inactive); with `O=Nc1c(-c2cccc([N+](=O)[O-])c2)nc2ncccn12`, 107% (inactive).
For `O=C1/C(=C/c2ccc([N+](=O)[O-])cc2)CN(C(=O)CCN2CCC(=NO)CC2)C/C1=C\c1ccc([N+](=O)[O-])cc1`, the growth is -28.6% (active).
Consider `CCOC(=O)C1=C(C)NC(C)=C(C(=O)OCC)C1(C)C`, for which the growth was 117% (inactive).
With `CCCCN(CCCC)C(=N)c1ccnc2ccccc12`, the growth was 93.8% (inactive).
The same measure, in the same setting: for `C1=Cc2ccccc2N(c2nnc(-c3ccccc3)o2)c2ccccc21` the value was 92% (inactive); for `CCCCCCCCCCCCCCCCCCNC(=O)[C@H]1CSC(c2ccc(OC)cc2O)N1` (stereo partly drawn), 93% (inactive); for `COc1ccc(C(=O)c2cc(OC)c3c(c2)OCO3)cc1O`, 15.5% (inactive).
On the same count and under the same terms, for `COc1ccc(-c2cc(-c3ccccc3)nc(SCCCC(=O)NO)n2)cc1OC` the value was -0.804% (active).
As to `CCOC(=O)C1CCNC(=O)C1=O` (stereo not drawn), the growth is 122% (inactive).
Regarding `COc1ccc(Nc2[nH]n3c(=O)cc(-c4ccccc4)nc3c2C(=O)Nc2ccc(C)cc2)c(OC)c1`, the growth was 95.7% (inactive).
As for `COc1ccc(-c2cn(-c3cccc(C(=O)/C=C/c4cc(OC)c(OC)c(OC)c4)c3)c(=O)[nH]2)cc1OC`, the growth was 96.5% (inactive).
Still for that read-out and setting: with `Cc1ccc(S(=O)(=O)NC(=O)n2cc(-c3ccncc3)c(-c3ccc(Cl)c(O)c3)n2)cc1` the figure was 109% (inactive).
On the same count and under the same terms, for `COC(=O)C1CCCN1C(=O)[C@@H]1CCCN1C(=O)[C@H](Cc1c[nH]c2ccccc12)NC(=S)Nc1cc(C(F)(F)F)cc(C(F)(F)F)c1` (stereo partly drawn) the value was 25.1% (inactive).

The record behind these values is PubChem BioAssay (NCI).
